tim23-1 inh – tim23-1 yeast growth inhibition | S. cerevisiae tim23-1 growth, BacTiter-Glo luminescence, 24 h | inhibition, % at 20 µM | hit rate 1.3% among 330,000;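 active = growth inhibition of the mutant yeast at or above 50%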;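 also: temperature-sensitive mutant grown at 25 °C; plate controls were DMSO-treated mutant yeast for no effect and medium wells lacking yeast for full effect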
PfHsp90 yeast 2 – inhibits growth of yeast expressing Plasmodium falciparum Hsp90; S. cerevisiae expressing PfHsp90, BacTiter-Glo ATP, 48 h; yeast lacking PDR1 and PDR3 efflux regulators; inhibition, % at 9.4 µM; hit rate 0.32% among 310,000; AID 504621;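 active = every replicate shows inhibition above about 80%, whatever the replicate mean, limit read from the data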;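 also: 0% = DMSO neutral controls and 100% = 20 µM radicicol positive controls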
tim10-1 inh – inhibits growth of tim10-1 mutant yeast; hit rate 2.2% among 330,000; S. cerevisiae tim10-1 ts strain growth, BacTiter-Glo, 24 h; inhibition, % at 20 µM;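 active = inhibition of at least 40%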;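 also: mutant grown at 25 °C; 0% = DMSO wells with yeast and 100% = wells holding no yeast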
NLRP3 yeast inh – inhibitors of NALP3 inflammasome in yeast | Yeast reconstituted NLRP3/ASC/caspase-1, beta-gal luminescence, 24 h | inhibition, % at 10 µM | hit rate 0.39% among 330,000;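 active = inhibition of 50% or more; inactive = inhibition below 50%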;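 also: plate controls were induced DMSO wells for no effect and uninduced yeast grown without galactose for full effect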
TIM10 inh – inhibits growth of TIM10 yeast strain | S. cerevisiae TIM10 strain growth, BacTiter-Glo luminescence, 24 h | inhibition, % at 10 µM | hit rate 1.4% among 330,000 | AID 463195;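 active = inhibition of 40% or more at the single tested concentration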;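 also: wild-type TIM10 isogenic control strain grown at permissive 25 °C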
tim23-1 confirm – confirmation of tim23-1 mutant yeast growth inhibitors | shares compounds with tim23-1 inh | S. cerevisiae tim23-1 growth, BacTiter-Glo luminescence, 24 h | inhibition, % at 20 µM | hit rate 83% among 4,400 | AID 463218;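 active = inhibition above about 39% in either of two replicate wells at 20 µM, limit read from the data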;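 also: temperature-sensitive tim23-1 mutant grown at 25 °C; 0% = DMSO wells with yeast and 100% = medium wells without yeast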
The depositor's hits bear a star; nt = not tested or not shown. An excerpt weighted towards active compounds, which were near 3.7% of everything screened.

SMILES	tim23-1 inh	PfHsp90 yeast 2	tim10-1 inh	NLRP3 yeast inh	TIM10 inh	tim23-1 confirm
N#Cc1c(NC(=O)C2CC2)sc2c1CCCCC2	51*	-1	35	14	28	44*
CCC(CC)NC(=O)Nc1cccc(C)c1C	-2	9	2	8	-2	nt
O=C(Nc1ccc(S(=O)(=O)N2CCCCC2)cc1)c1ccccc1F	29	-16	31	24	25	nt
Cc1c(CNCCc2ccc(Cl)cc2)c(C(=O)O)c(C)n1-c1ccccc1	12	-28	18	4	-11	nt
CCNc1nc2[nH]c(=O)c3c(c2s1)OC(N)=C(C#N)C3c1ccc(C)cc1 (stereo not drawn)	15	-11	5	27	3	nt
C(=N\N(Cc1ccccc1)c1ccccc1)/c1ccco1	26	0	35	-8	19	nt
CN(C(=O)CCl)C1CCCc2ccccc21 (stereo not drawn)	nt	-7	nt	nt	nt	nt
COc1cc(SC)ccc1C(=O)Nc1ccc2c(c1)OCCO2	51*	-24	27	31	-3	45*
O=C1OC(c2ccccc2)=NC12CC2c1ccc(Cl)cc1 (stereo not drawn)	56*	-12	-5	25	30	-69
COc1ccc(Sc2nc(-c3ccccn3)ncc2OC)cc1	43	7	27	28	30	nt
FC(F)(F)c1cccc(Sc2nc(-c3ccccc3)nnc2C(F)(F)F)c1	22	4	40	3	15	nt
O=c1c2ccccc2c(/C=N/n2cnnc2)c(O)n1-c1ccccc1F	12	-10	9	0	11	nt
N#Cc1c(-c2ccccc2)cc(-c2ccc(O)cc2)nc1N	54*	-36	9	22	-5	57*
O=C(Nc1ccc(-c2nc3ncccc3o2)cc1)c1ccc([N+](=O)[O-])o1	65*	-8	27	-12	36	83*
C(=N\N1CCN(C2c3ccccc3-c3ccccc32)CC1)/c1ccccn1	54*	-1	24	18	36	32
CCN(CC)CCC#CC1(O)c2ccccc2-c2ccccc21	8	-1	3	7	-8	nt
CCCCOc1ccc(N=Nc2ccc(N)nc2N)cn1	80*	16	37	32	36	70*
c1csc(CNc2ncnc3ccc(-c4ccc5c(c4)OCCO5)cc23)c1	57*	13	30	8	37	45*
CCOC(=O)C1(CCOc2ccccc2)CCN(Cc2nccn2CC)CC1	13	3	28	10	18	nt
Cc1cc(C)c(S(=O)(=O)Nc2ccccn2)c(C)c1	14	2	9	1	2	nt
O=C(OCc1ccccc1)/C(=C/c1ccc(Cl)cc1)NC(=O)c1ccccc1Cl	-8	nt	-12	18	-20	nt
Cc1ccc(NC(=O)Nc2c(C)n(C)n(-c3ccccc3)c2=O)cc1	94*	-2	-4	1	7	15
O=C(Nc1ccc(NC(=O)C2CC2)nc1)c1cccnc1	53*	-1	-2	4	12	9
O=C(C(Cc1ccccc1)n1cccc1)N1CCN(c2ccccc2)CC1 (stereo not drawn)	55*	-12	17	5	12	31
Cc1nn(-c2ccccc2)c2[nH]c(=O)c(CNCC3CCCO3)cc12 (stereo not drawn)	-5	-11	9	8	6	nt
SMILES	tim23-1 inh	PfHsp90 yeast 2	tim10-1 inh	NLRP3 yeast inh	TIM10 inh	tim23-1 confirm
CCOc1ccc(-n2ccnc(SCC(=O)Nc3ccc(CC)cc3)c2=O)cc1	56*	-11	16	33	7	53*
Cc1ccc(-c2nc(-c3cccnc3)no2)cc1	19	-6	24	27	19	nt
CSc1cccc(CN2CCC(n3nccc3NC(=O)C3CC3)CC2)c1	50*	1	-11	6	-8	15
CN(C)S(=O)(=O)c1cccc(NC(=S)N/N=C/c2cc(Br)ccc2O)c1	58*	-7	19	20	29	48*
NNC(=O)c1cc2cc(Oc3ccccc3)ccc2[nH]1	59*	13	37	29	26	15
CC(CN1CCCC1)C(=O)NN (stereo not drawn)	5	-4	17	2	6	nt
Cc1cccc(N=Nc2c(C)[nH]n(C(N)=S)c2=O)c1C	14	nt	6	27	25	nt
COc1ccc2cc(C(=O)N3CCN(c4ccccc4OC)CC3)[nH]c2c1	59*	8	32	8	33	53*
CCc1nnc(N2C(=O)c3ccc(Oc4ccc([N+](=O)[O-])cc4)cc3C2=O)s1	64*	8	29	17	34	39
N/C(Cc1ccc(Cl)c(Cl)c1)=N\OC(=O)c1ccc(Br)o1	77*	95*	40	4	-12	80*
CN(O)/C=C1\C(=O)Nc2ccccc21	12	8	0	11	1	nt
CCc1cccc(NC(=O)CSc2nc3c(c(=O)[nH]2)CCCC3)c1	4	nt	12	7	6	nt
O=S(=O)(c1cc(F)ccc1F)N1CCN2CCCC2C1 (stereo not drawn)	3	6	3	11	5	nt
COc1cccc(-c2ccc3ncnc(NCc4cccs4)c3c2)c1	52*	2	29	3	29	43*
CCCSC1=C(C#N)C(c2ccccc2C)CC(=O)N1 (stereo not drawn)	51*	nt	27	7	17	44*
O=C1NC(Cc2ccccc2)C(=O)Nc2ccc(Br)cc21 (stereo not drawn)	5	1	8	20	0	nt
Cc1ccn2cc(C(=O)Nc3ccccc3N3CCOCC3)nc2c1	56*	nt	20	30	33	41*
O=C(NC(=S)Nc1ccc(F)c(Cl)c1)C1CC1	54*	-22	29	27	7	33
CC12CCC(C(=O)N(CC(O)CN3CCN(Cc4ccccc4)CC3)C1=O)C2(C)C (stereo not drawn)	2	nt	-11	-1	8	nt
O=C(COC(=O)c1c[nH]c(=O)[nH]c1=O)Nc1ccccc1Br	15	-3	10	5	9	nt
Cc1ccc(-c2nnc(N(C)C(=O)c3cccnc3)s2)cn1	-7	16	-2	6	14	nt
COC(=O)C1=C(Nc2ccccc2NC(=O)c2ccccc2C(=O)O)CSC1	28	-1	21	5	17	nt
Cc1cc(C)cc(OCC(=O)Nc2cnn(CCCC(=O)O)c2)c1	14	4	6	15	-5	nt
CC(C)(C)NC(=S)NNC(=O)[C@H]1C[C@@H]1c1ccccc1	4	5	15	11	15	nt
COc1ccc(S(=O)(=O)Nc2cc3c4c(c2)CCN4C(=O)CC3)cc1C	1	33	0	25	9	nt
O=C(NS(=O)(=O)NC1CCCCC1)C1=C(N2CCCC2)COC1=O	17	-17	7	11	-2	nt
Cc1ccc(-c2nnc(N3CCC(C)CC3)c3ccccc23)cc1	53*	7	-25	4	14	69*
